Laboratory results published in publication PMC4336329 (PLoS ONE, 2015).
Screen size: about 310,000 compounds; about 14,000 (4.5%) showed an effect of 50% or more. The effect is printed as a negative number. Many of the other results were omitted from the sample, so strong results are more common in it than they were.

The compounds below were run against human ether-à-go-go-related gene (hERG) potassium channel (human, UniProt Q12809) (assay: primary screen, population patch clamp on CHO cells stably expressing hERG; higher = less effect of the substance).
Sequence of human ether-à-go-go-related gene (hERG) potassium channel (Q12809 whole entry, looked up): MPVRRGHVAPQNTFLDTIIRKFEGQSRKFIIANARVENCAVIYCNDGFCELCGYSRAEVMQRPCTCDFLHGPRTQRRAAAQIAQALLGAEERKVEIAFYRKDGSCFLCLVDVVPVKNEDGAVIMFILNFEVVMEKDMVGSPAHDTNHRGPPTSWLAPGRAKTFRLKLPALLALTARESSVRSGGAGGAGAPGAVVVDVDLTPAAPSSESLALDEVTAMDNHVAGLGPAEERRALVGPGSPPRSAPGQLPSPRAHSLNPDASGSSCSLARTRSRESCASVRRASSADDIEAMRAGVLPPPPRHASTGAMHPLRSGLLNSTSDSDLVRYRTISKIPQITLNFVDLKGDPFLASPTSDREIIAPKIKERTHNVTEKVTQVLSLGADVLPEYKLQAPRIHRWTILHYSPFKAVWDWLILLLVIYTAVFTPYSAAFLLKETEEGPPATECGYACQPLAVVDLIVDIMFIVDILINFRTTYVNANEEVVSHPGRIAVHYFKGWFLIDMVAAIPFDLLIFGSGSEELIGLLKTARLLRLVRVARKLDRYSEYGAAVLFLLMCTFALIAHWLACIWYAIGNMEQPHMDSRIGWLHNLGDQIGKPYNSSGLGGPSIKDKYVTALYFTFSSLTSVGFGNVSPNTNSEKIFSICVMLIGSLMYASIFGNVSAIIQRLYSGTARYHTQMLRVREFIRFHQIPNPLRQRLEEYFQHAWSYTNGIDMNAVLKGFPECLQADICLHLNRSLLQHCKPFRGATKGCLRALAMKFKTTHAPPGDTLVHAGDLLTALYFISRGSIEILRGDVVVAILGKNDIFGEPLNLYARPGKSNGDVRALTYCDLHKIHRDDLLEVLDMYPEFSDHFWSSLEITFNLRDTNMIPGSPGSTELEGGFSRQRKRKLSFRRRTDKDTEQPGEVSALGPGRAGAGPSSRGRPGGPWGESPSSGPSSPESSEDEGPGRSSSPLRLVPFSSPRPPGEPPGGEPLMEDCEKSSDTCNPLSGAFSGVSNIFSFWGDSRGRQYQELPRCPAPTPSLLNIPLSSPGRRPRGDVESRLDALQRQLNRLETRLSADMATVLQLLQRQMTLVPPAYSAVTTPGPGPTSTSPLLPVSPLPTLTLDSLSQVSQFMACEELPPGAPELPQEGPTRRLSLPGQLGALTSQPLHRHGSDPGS
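Note: peak tail current of the secondary pulse compared with the same well before compound.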

Structure (SMILES)	hERG current change (%, negative = inhibition) at 10uM [%]
Cc1cc2c(cc1S(=O)(=O)CCC(=O)NC1CCC(C)CC1)OCC(=O)N2 (stereo not drawn)	-14.7
CCOC(=O)C1CCN(C(=O)c2ccc(Cl)c(S(=O)(=O)N3CCOCC3)c2)CC1	-32.4
Cc1c(N=Cc2cccnc2)c(=O)n(-c2ccccc2)n1C	2.93
Nc1ccc(Oc2ccc([N+](=O)[O-])cc2[N+](=O)[O-])cc1	-37.7
COc1ccc(NC(=O)c2cc(-c3ccc(C)cc3)on2)cc1OC	19.4
c1ccc2c(c1)Sc1ccccc1N2CC1CN2CCC1CC2 (stereo not drawn)	-53.1
CC(CCC(=O)Nc1nncs1)C(=O)O (stereo not drawn)	-6.61
CCN(CC#CCC(O)(c1ccccc1)C1CCCC1)C(C)C.Cl (stereo not drawn)	-18.9
Cc1ccc(-n2nc3ccc(NC(=O)c4ccc5c(c4)OCO5)cc3n2)cc1	7.8
Cc1cc(Cl)c(OCCCSc2nc(C)cc(=O)[nH]2)c(Br)c1	-10.3
CN(C)c1ccc(S(=O)(=O)N2CCCCC2)cc1NC(=O)CCNC(=O)c1ccc(Cl)cc1	-27.4
NC(=S)Cc1ccc(Cl)cc1Cl	18.8
O=C(CN1C(=O)/C(=C/c2ccccc2)Sc2ccccc21)NCCCN1CCOCC1	-42.8
COC(=O)C1=C(N)Oc2cc(C)n(Cc3cccnc3)c(=O)c2C1c1ccc(OC)c(OC)c1 (stereo not drawn)	-19
OCC1(Cc2ccccc2)CCCN(Cc2cn[nH]c2-c2ccccc2)C1 (stereo not drawn)	-16.4
CN(CC(=O)Nc1ccccc1Cl)C(=O)c1cc(C2CC2)nn1-c1ccccc1	-18.1
O=C(COC(=O)C1CCC1)Nc1ccccc1Sc1ccccc1	7.34
COc1ccc(CN2CCC(CO)(Cc3ccccc3)CC2)cc1Cn1cccn1	-76.5
Cc1ccc(NCC(=O)N/N=C/c2ccc(OC(=O)c3ccco3)cc2)cc1	1.76
CCc1ccc(-c2cc(C(=O)N/N=C/c3ccccn3)[nH]n2)cc1	-41.7
COc1ccc(NC(=O)CN2CCN(S(=O)(=O)N(C)C)CC2)cc1	-4.55
CC(CN1CCCCC1)C(=O)NNC(=O)C12CC3CC(CC(C3)C1)C2 (stereo not drawn)	3.74
CCN1CCN(Cc2cc(Br)cc(Br)c2O)CC1	-50.6
O=Cc1cccc(Oc2ccc([N+](=O)[O-])cc2[N+](=O)[O-])c1	-55
Cc1cc(C)cc(OC(=O)CCN2C(=O)c3ccccc3C2=O)c1	-3.19
O=[N+]([O-])c1ccc(SCCc2cc[nH+]cc2)cc1.[Cl-]	-53.7
CCOC(=O)c1c(NC(=O)CSc2nnnn2-c2ccccc2)sc2c1CCC(C)C2 (stereo not drawn)	-5.66

Structure (SMILES)	hERG current change (%, negative = inhibition) at 10uM [%]
COc1ccccc1N1C(=O)CC(N2CCN(c3ccc(Cl)cc3)CC2)C1=O (stereo not drawn)	1.61
Cc1cc(=O)c(C(=O)O)nn1-c1ccccc1	5.86
CN(C)c1ccc(N2C(=NC(=O)C3CCCO3)SC3CS(=O)(=O)CC32)cc1 (stereo not drawn)	11.1
O=C(CCC(=O)N1CCN(c2ccc(O)cc2)CC1)c1ccc(Br)cc1	-44.4
COc1ccc(N2CCN(CCCn3c(=S)[nH]c4ccccc4c3=O)CC2)cc1	-36.7
Cc1ccc(NC(=O)CSc2nc3ccccc3c(=O)n2Cc2cccs2)cc1	7.4
O=S(=O)(NCCCc1ccccc1)c1ccc(Br)cc1	-9.3
CC(=O)N1N=C(c2ccccc2)CC1c1ccc2c(c1)OCO2 (stereo not drawn)	1.98
Cc1cc(C)c(S(=O)(=O)NCCCn2ccnc2)cc1C	4.04
Nn1c(SCC(=O)NC(=O)Nc2ccc3c(c2)OCCO3)nnc1C1CC1	14.3
CC(C)c1ccc(C(=O)N2CCN(c3cnn(C)c(=O)c3Cl)CC2)cc1	-64.4
NC(=O)C1CCN(CC(O)CSc2ccccc2)CC1 (stereo not drawn)	-0.00192
CCOCCOC(=O)C1=C(C)NC(=O)NC1c1cc2c(cc1Br)OCO2 (stereo not drawn)	-30.5
Cc1ccc2oc(=O)cc(CN3CCN(C/C=C/c4ccccc4)CC3)c2c1	-76.9
CSc1ncccc1C(=O)NCCc1ccccc1	7.94
O=S(=O)(/N=C(/NS(=O)(=O)c1ccccc1)c1ccccc1)c1ccccc1	20
CCn1c2ccccc2c2cc(CN3CCN(S(=O)(=O)CC)CC3)ccc21.O=C(O)C(=O)O	-13.4
Cc1cccc(NC(=O)/C(=C/c2cccc([N+](=O)[O-])c2)NC(=O)c2cccs2)c1	10.2
[Cl-].c1ccc(-c2c[nH]c3[n+]2CCCCC3)cc1	-2.27
Cc1ccc(NC(=O)CSc2nnc(-c3cnccn3)n2Cc2ccco2)cc1	-21.3
Cc1oc(-c2ccc(-c3ccccc3)cc2)nc1CN(CCO)C(C)C	-44.1
Cc1cc(C(=O)Nc2ncn(Cc3ccc(F)cc3)n2)ccc1[N+](=O)[O-]	-51.7
CN(CC(CC(=O)Nc1nncs1)c1ccccc1)S(=O)(=O)c1ccccc1 (stereo not drawn)	-14.2
FC(F)(F)c1ccccc1NC(=S)NN=C1CCCCCC1	23.5
O=C1CC(c2ccccc2Cl)CC(O)=C1C=Nc1ccccc1 (stereo not drawn)	0.512
Cc1ccc(C(=O)c2ccccc2C(=O)OCC(=O)NCCc2ccccc2)cc1	-52.5
O=C(N/N=C/c1cccc(Br)c1)C1CC(=O)N(c2ccccc2)C1 (stereo not drawn)	7.68
